Compound activity from PubChem BioAssay.
Bead autofluor = compound fluorescence in toxin protease inhibitor counterscreen; compound autofluorescence counterscreen, microsphere flow cytometry; active compounds read high; fluorescence intensity (no concentration beside the values); 360,000 tested, 3.1% active; AID 624483; in the data active = fluorescence intensity above about 16000; inconclusive = no clear call, values can overlap the other calls
BoNT A protease = BoNT/A light chain protease inhibitors, primary screen, biochemical, flow cytometry, MLPCN library; multiplex microsphere protease substrate cleavage; 360,000 tested, 0.17% active; Botulinum neurotoxin type A light chain protease (Clostridium botulinum A str. ATCC 3502); inhibition, % at 10 µM; AID 588499, 2011; note: plate controls were buffer without enzyme for full effect and enzyme alone for no effect
Anthrax LF inh2 = Bacillus anthracis LF protease inhibitors, primary screen, biochemical, multiplex microsphere, MLPCN library; Lethal factor (Bacillus anthracis), P15917; multiplex microsphere protease cleavage assay; inhibition, % at 10 µM; 360,000 tested, 0.12% active; AID 588501, 2011; note: plate controls were buffer without enzyme for full effect and enzyme alone for no effect
MazF activator = activators of E. coli MazEF toxin-antitoxin RNase, primary screen, biochemical, fluorescence, uHTS. 350,000 tested, 0.32% active. AID 504720, 2011. FAM/BHQ RNA-DNA oligo cleavage fluorescence, 5 h. activation, % at 20 µM. Endoribonuclease toxin MazF (Escherichia coli (strain K12)), P0AE70; in the data active = activation above about 50%
BoNT-F LC inh = BoNT/F light chain protease inhibitors, primary screen, biochemical, flow cytometry, MLPCN library; Botulinum neurotoxin type F light chain protease (Clostridium botulinum); AID 588497, 2011; Multiplex microsphere protease cleavage assay; inhibition, % at 10 µM; 360,000 tested, 0.22% active; in the data active = inhibition above about 35%, passing the limit was not always enough; inconclusive = no clear call, values can overlap the other calls; note: plate controls were buffer without enzyme for full effect and enzyme alone for no effect
Starred values were filed as active, the others as inactive. Only some compounds are listed: those with a hit (about 3.6% of all), similar ones and a draw of the others. Cut-off read from the data, not from the text of the source, unless noted: active = inhibition above about 30%; inconclusive = no clear call, values can overlap the other calls; inactive = below that.

Results for COc1ccc(/C=C/c2nc3sc4c(c3c(=O)o2)CCC4)cc1 ?
Bead autofluor: 3008; BoNT A protease: 4.4; Anthrax LF inh2: 3.9; MazF activator: active; BoNT-F LC inh: 13.6

What do the screens show for `CC(=O)C1CCC2C3CC(O)C4=CC(=O)CCC4(C)C3C(=O)CC12C` (stereo not given)?
Bead autofluor: 3163; BoNT A protease: 0.0; Anthrax LF inh2: -1.8; MazF activator: 1.8; BoNT-F LC inh: 1.9

How did COC(=O)c1cccc(F)c1C(=O)c1cccc2ccccc12 do in these assays?
Bead autofluor: 3797; BoNT A protease: 0.1; Anthrax LF inh2: -3.4; MazF activator: 0.1; BoNT-F LC inh: -8.3

Results for O=C(Nc1cccc(C(F)(F)F)c1)c1csc([C@@H]2O[C@H](CO)[C@H](O)[C@H](O)[C@H]2O)n1 ?
Bead autofluor: 3885; BoNT A protease: -0.7; Anthrax LF inh2: -3.0; BoNT-F LC inh: -8.5

What do the screens show for `COc1ccc(S(=O)(=O)N(CC(=O)NCc2ccco2)c2ccccc2)cc1`?
Bead autofluor: 19214*; BoNT A protease: inconclusive; Anthrax LF inh2: 0.9; MazF activator: -1.4; BoNT-F LC inh: 1.7

How did CC(=C/c1ccco1)/C=N/NC(=O)Cc1cccn1C do in these assays?
Bead autofluor: 2308; BoNT A protease: -0.2; Anthrax LF inh2: -2.6; MazF activator: 0.6; BoNT-F LC inh: -0.5

How did C=CCN(Cc1ccc(Br)s1)C(=O)c1ccc(OCc2c(C)noc2C)cc1 do in these assays?
Bead autofluor: 3796; BoNT A protease: 0.5; Anthrax LF inh2: 6.5; MazF activator: -3.0; BoNT-F LC inh: -2.1

What do the screens show for `COc1ccc2c(c1)c1nc3ccccc3nc1n2CC(=O)OC(C)C`?
Bead autofluor: 7658; BoNT A protease: 3.7; Anthrax LF inh2: -7.4; MazF activator: 369.9*; BoNT-F LC inh: 12.8

What do the screens show for `Cc1[nH][nH]c(=O)c1C(c1c(C)[nH][nH]c1=O)c1cn(Cc2ccccc2Cl)c2ccccc12`?
Bead autofluor: 2189; BoNT A protease: 0.4; Anthrax LF inh2: -3.4; MazF activator: 70.6*; BoNT-F LC inh: -7.9

How did CCOC(=O)C1CCCN(CC(O)COC(c2ccccc2)c2ccccc2)C1 (stereo not given) do in these assays?
Bead autofluor: 4886; BoNT A protease: 1.1; Anthrax LF inh2: 2.1; MazF activator: 0.1; BoNT-F LC inh: 3.3

Results for COc1ccccc1N1CCN(CCN2C(=O)CC(=C3c4ccccc4-c4ccccc43)C2=O)CC1 ?
MazF activator: -4.0

Results for O=c1cc(CN2CCN(S(=O)(=O)c3cccc(Cl)c3)CC2)c2ccc(O)cc2o1 ?
MazF activator: -2.4

How did CC(C)(C)OC(=O)N1CCC[C@@H]1C(=O)N1CCC[C@@H]1C(=O)NCc1ccccc1Cl do in these assays?
Bead autofluor: 5656; BoNT A protease: -0.1; Anthrax LF inh2: 0.6; BoNT-F LC inh: 6.7

How did O=C(CSc1ccccc1)Nc1cc(S(=O)(=O)N2CCOCC2)ccc1N1CCOCC1 do in these assays?
Bead autofluor: 4627; BoNT A protease: 0.7; Anthrax LF inh2: -4.2; MazF activator: 75.6*; BoNT-F LC inh: 0.1

What do the screens show for `CCOC(=O)NC1(C(F)(F)F)NC(=O)N(Cc2ccco2)C1=O` (stereo not given)?
Bead autofluor: 16624*; BoNT A protease: inconclusive; Anthrax LF inh2: 1.9; MazF activator: 9.7; BoNT-F LC inh: -0.2

What do the screens show for `Cc1nc(-n2ncc(C#N)c2N)c2c3c(sc2n1)CCC3`?
Bead autofluor: 22751*; BoNT A protease: 0.1; Anthrax LF inh2: 0.7; MazF activator: 12.5; BoNT-F LC inh: 0.6

How did CC1=C(C(=O)N2CCOCC2)C(c2ccsc2)C2=C(CCCC2=O)N1 (stereo not given) do in these assays?
Bead autofluor: 22793*; BoNT A protease: 1.9; Anthrax LF inh2: -1.6; MazF activator: -2.2; BoNT-F LC inh: 3.1

How did CC(C)C(NC(=O)c1cccs1)c1nnc(SCC(=O)Nc2nccs2)n1C (stereo not given) do in these assays?
Bead autofluor: 21406*; BoNT A protease: 4.1; Anthrax LF inh2: -4.0; MazF activator: 3.5; BoNT-F LC inh: 5.4

Results for Cc1cc(C)n2c(SCC#N)nnc2n1 ?
Bead autofluor: 6064; BoNT A protease: 0.0; Anthrax LF inh2: -4.3; MazF activator: 3.3; BoNT-F LC inh: 2.5
